Source: PubChem BioAssay (National Center for Advancing Translational Sciences (NCATS))
An excerpt weighted towards active compounds, which were near 0.25% of everything screened.
Tb PFK inh-1 = qHTS Assay to Find Inhibitors of T. brucei phosphofructokinase; 0.17% of 330,000 active; Potency, µM (series often up to 57.5 µM), actives largely listed as inhibitors; T. brucei PFK, ADP-Glo luminescence; ATP-dependent 6-phosphofructokinase (Trypanosoma brucei brucei), O15648; note: nearly all actives have a fitted effect of over 60% in size
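PFK 1.25 nM, F6P 0.5 mM, ATP 0.1 mM, 0.1 M TEA pH 8.0, 5 mM MgCl2, 0.01% Tween20, 0.1% BSA; 45 min RT. ADP-Glo readout. qHTS titration up to 57 uM; curves fitted, compounds curve-classed.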
Pin1 inh = qHTS Assay to Find Inhibitors of Pin1 | Peptidyl-prolyl cis-trans isomerase NIMA-interacting 1 (Homo sapiens), Q13526 | Pin1 FP peptide displacement, HiFluor488, 10 min | Potency, µM (series often up to 115 µM), usual class: inhibitors | 0.009% of 390,000 active; active = well fitted inhibition curve with a large enough effect in the polarisation, with a control signal flat, not every such curve was filed as active; inconclusive = small, poorly fitted or top-dose-only effect, or effect the other way, or a change in a side signal; inactive = no such curve, though single readings can be large or run the other way; the % refers to the polarisation
Target sequence (Q13526 whole entry, looked up): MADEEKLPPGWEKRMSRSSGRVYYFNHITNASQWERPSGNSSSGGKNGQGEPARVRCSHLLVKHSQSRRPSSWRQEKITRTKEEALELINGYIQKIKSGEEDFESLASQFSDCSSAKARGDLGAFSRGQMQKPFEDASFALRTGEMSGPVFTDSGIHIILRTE
Tb PGK inh = qHTS Assay to Find Inhibitors of Phosphoglycerate Kinase; PGK/GAPDH coupled, Kinase-Glo luminescence, 60 min; Potency, µM (top dose mostly 57.5 µM), hits mostly inhibitors; 0.043% of 380,000 active; note: nearly all actives have a fitted effect of over 60% in size
Target sequence (P07378 whole entry, looked up): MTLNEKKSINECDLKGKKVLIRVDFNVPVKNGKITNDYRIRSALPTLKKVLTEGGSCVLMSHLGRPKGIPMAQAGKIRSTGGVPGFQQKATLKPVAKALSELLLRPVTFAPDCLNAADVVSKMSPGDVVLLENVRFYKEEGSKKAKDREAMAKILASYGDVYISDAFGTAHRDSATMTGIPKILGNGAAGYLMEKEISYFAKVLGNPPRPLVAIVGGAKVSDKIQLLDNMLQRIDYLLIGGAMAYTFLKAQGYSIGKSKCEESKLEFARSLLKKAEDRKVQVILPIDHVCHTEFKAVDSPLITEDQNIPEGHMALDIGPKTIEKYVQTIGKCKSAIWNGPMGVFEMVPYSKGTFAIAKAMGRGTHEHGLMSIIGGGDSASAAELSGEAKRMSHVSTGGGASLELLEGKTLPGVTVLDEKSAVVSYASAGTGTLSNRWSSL
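Luminescent ATP detection (Kinase-Glo Plus) follows a 60-minute room-temperature incubation, with wells lacking PGK as controls. Buffer: 100 mM TEA (pH 7.6), 5 mM MgCl2, 0.01% Tween-20. Coupling enzyme GAPDH (100 nM final) supplies unstable 1,3-BPG in-well.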
Chronic BCR inh = qHTS Assay to Find Inhibitors of Chronic Active B-Cell Receptor Signaling; Potency, µM (titrated, usually from 46.1 µM), hits mostly inhibitors; ABC-DLBCL IkBa-CBG/CBR reporter, luminescence ratio, 4 h; 0.05% of 340,000 active; active = well fitted inhibition curve with a large enough effect in the signal ratio, with a control signal flat, not every such curve was filed as active; inconclusive = small, poorly fitted or top-dose-only effect, or effect the other way, or a change in a side signal; the % refers to the signal ratio
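TMD8 ABC-DLBCL cells carrying doxycycline-inducible green luciferase fused to IkappaBalpha plus unfused red luciferase were exposed to compounds (up to 46 uM) for 4 hrs at 37C. Activity came from the overlap-corrected green/red luminescence ratio.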
ERG Ets-DNA blk = qHTS for Small Molecule Inhibitors of the ERG Ets/DNA interaction; Transcriptional regulator ERG (Homo sapiens), P11308; fluorescence polarization, His-ERG Ets domain / labelled DNA; Potency, µM (top dose mostly 76.9 µM), actives largely listed as inhibitors; 0.028% of 370,000 active; AID 624246, 2012; active = well fitted inhibition curve with a large enough effect in the polarisation, with a control signal flat; inconclusive = small, poorly fitted or top-dose-only effect, or effect the other way, or a change in a side signal; inactive = no such curve, though single readings can be large or run the other way; the % refers to the polarisation;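 note: polarization taken with two DNA probes labelled with fluorescein and Texas red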
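His-tagged ERG Ets domain (1 uM in the protein solution; 300mM KCl, 50mM Tris-HCl, 1mM EDTA, 1mM DTT, pH 7.5) received compound, then a probe mix of 5 nM fluorescein-DNA and 100nM Texas-615-DNA. Fluorescence polarization was read for both dyes.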
TbPFK ATP = Tb PFK orthogonal confirmatory assay using ATP depletion (Kinase-Glo Plus) as an alternative measure of Tb PFK activity: Hit Validation; Potency, µM (doses to about 57.5 µM); AID 504636, 2011; 47% of 1,100 active; Tb PFK enzyme, ATP depletion, Kinase-Glo Plus luminescence; shares compounds with Tb PFK inh-1; calls by dose curve; note: nearly all actives have a fitted effect of over 60% in size
Tb PFK inh-2 = Inhibitors of T. brucei phosphofructokinase: Hit Validation. shares compounds with Tb PFK inh-1. purified T. brucei PFK, ADP-Glo luminescence, 45 min. 41% of 1,100 active. Potency, µM (highest dose often 57.5 µM), usual class: inhibitors. AID 504637, 2011; note: nearly all actives have a fitted effect of over 60% in size
Numbers stand for hits; 0 = inactive; ? = inconclusive; - = no result shown. Unless noted, calls come from the whole dose curve; as a rule, active = well fitted curve in the direction sought with a large enough effect; inconclusive = small, poorly fitted or top-dose-only effect, or another doubt; inactive = no such curve, though single readings can be large; an effect the other way counts as inactive or inconclusive.

SMILES	Tb PFK inh-1	Pin1 inh	Tb PGK inh	Chronic BCR inh	ERG Ets-DNA blk	TbPFK ATP	Tb PFK inh-2
COc1cc(C=NNc2ccc(S(=O)(=O)Nc3ccccc3C(=O)O)cc2[N+](=O)[O-])ccc1O	?	-	0	?	0	-	-
COc1cccc(NC(=S)Nc2ccc(F)cc2)c1	0	0	0	?	0	-	-
O=C(O)c1ccccc1OC1=NS(=O)(=O)c2ccccc21	-	0	-	-	-	-	-
CCOC(=O)NCc1ccc(Cl)c(Cl)c1	30µM	0	0	0	0	21µM	?
CCN(CC)c1ccc2nc3ccc(N)cc3[n+](-c3ccccc3)c2c1	0	?	?	?	-	-	-
Cn1c(/C(C#N)=C/c2ccccc2Br)nc2ccccc21	-	0	-	-	0	-	-
COc1cc2c(cc1OC)CN(c1ccc([N+](=O)[O-])c(C(F)(F)F)c1)CC2	?	0	0	?	0	?	?
Fc1ccc(NC(=S)Nc2ccccc2OC(F)F)cc1Cl	?	0	0	0	0	0	0
O=C(O)c1ccc(NCc2cccc(Br)c2)cc1	21µM	0	0	0	0	12µM	24µM
CCN(CC)c1ccc2nc3ccccc3[n+](CC)c2c1	15µM	0	?	?	?	0	?
CCOC(=O)c1c(-c2ccc(C)o2)csc1NC(=O)COC(=O)c1ccc(NC(N)=O)cc1	2.1µM	0	0	?	0	?	0
CCC(=O)Nc1cccc(C2=NOC3(C2)C[C@@H](C(N)=O)N(C(=O)COc2ccc(Cl)cc2)C3)c1 (stereo partly specified)	0	0	0	0	0	-	-
COCc1cc(/C=N\NC(=O)Cc2ccc(Cl)cc2)ccc1OC	21µM	0	0	?	0	?	?
O=C(COc1ccc(Cl)cc1)Nc1cccc(S(=O)(=O)NC2=NCCCCC2)c1	3µM	0	0	0	0	2.7µM	6µM
Clc1cccc2c3c([nH]c12)CCNC3	?	0	0	0	0	?	?
O=[S+]([O-])(c1c(F)cccc1F)N1CCN([S+](=O)([O-])c2cccc3nonc23)CC1	-	0	-	-	-	-	-
C=CCN1C(=O)/C(=C2/Sc3ccccc3N2CCCS(=O)(=O)O)SC1=S	?	?	0	0	?	0	?
NC(=S)NNc1ccc(Cl)c(Cl)c1	19µM	0	0	0	0	4.8µM	12µM
COC(=O)c1cccc(-n2sc3ccccc3c2=O)c1	6.7µM	0	0	?	0	?	?
C/C=C\C=C/C(=O)Nc1cccc(C2=NOC3(C2)C[C@@H](C(N)=O)N(C(=O)/C=C/CC)C3)c1 (stereo partly specified)	0	?	0	?	0	-	-
COc1cc(NC(=O)NCC2CCN(Cc3ccccc3Cl)CC2)cc(OC)c1OC	0	0	0	0	0	-	-
O=C(NCCCN1CCOCC1)c1sc2cc([N+](=O)[O-])ccc2c1Cl	11µM	0	0	0	0	3.4µM	4.3µM
O=c1cc(/N=C/c2coc3c(ccc4ccccc43)c2=O)[nH]c(=S)[nH]1	?	0	0	0	0	0	?
c1ccc(N=c2nc(-c3ccccc3)n(-c3ccccc3)s2)cc1	-	0	-	-	-	-	-
CC(=O)[C@H]1[C@H]([C@H](O)[C@H](O)CO)O[C@](O)(C(=O)O)C[C@@H]1O	1.7µM	0	0	0	0	?	0
SMILES	Tb PFK inh-1	Pin1 inh	Tb PGK inh	Chronic BCR inh	ERG Ets-DNA blk	TbPFK ATP	Tb PFK inh-2
O=[N+]([O-])c1c(NCCO)cc(N2CCCCCC2)c2nonc12	0	0	0	0	0	-	-
COc1cc(/C=C(\C#N)C(=O)NCC2CCCO2)ccc1OC(=O)c1ccco1 (stereo unspecified)	?	0	0	0	0	0	?
CCOC(=O)c1sc(=S)n(C)c1NC(=O)c1ccccc1	?	0	0	0	0	21µM	?
O=c1cc2c(=O)oc3cc(O)c(O)oc3c2c(O)c1O	7.6µM	-	?	0	0	1.2µM	1.3µM
O=C(O)CCS(=O)(=O)c1cccc2cccnc12	0	0	0	0	0	-	-
CC(=O)Nc1cc(C(=O)CSc2nnc(C3CC3)n2C2CC2)ccc1O	?	?	0	0	0	?	?
CC(C)(C)OC(=O)CC(=O)NNC(=O)c1nc2ccccc2[nH]1	-	0	-	-	-	-	-
Nc1nc(SCc2ccc(Br)cc2)n[nH]1	0	0	0	0	0	-	-
COCc1cc(/C=N\NC(=O)Cc2ccc(OC)cc2)ccc1OC	0	0	0	0	0	-	-
COc1cccc(NC(=S)Nc2ccc(O)cc2)c1	?	0	0	0	0	?	0
S=C(NCCN1CCOCC1)N1CCN(c2cccc(Cl)c2)CC1	?	0	0	0	0	?	27µM
CCN(CC)CCOC(=O)c1ccc(N/C=C(/C#N)c2nc(-c3ccc(OC)cc3)cs2)cc1	?	?	0	0	0	-	-
CCOc1ccc(C=NNc2ccc(S(=O)(=O)Nc3ccccc3C(=O)O)cc2[N+](=O)[O-])cc1OC	?	-	?	?	0	6µM	3µM
O=C(CNC(=O)c1ccc(C(F)(F)F)cc1)OC(C(=O)Nc1cc(C(F)(F)F)ccc1Cl)c1ccccc1 (stereo unspecified)	-	0	-	-	-	-	-
CCN(CC)CCOC(=O)c1ccc(N/C=C(/C#N)c2nc(-c3ccc4c(c3)OCO4)cs2)cc1	?	?	0	0	0	0	?
O=C(COc1ccc(Cl)cc1)Nc1ccc2[nH]ncc2c1	?	0	0	0	0	17µM	24µM
O=c1c2ccccc2sn1-c1cc(S(=O)(=O)N2CCOCC2)ccc1N1CCCCC1	-	0	-	-	-	-	-
O=c1c2ccc(F)cc2sn1-c1ccccc1	-	-	0	-	-	-	-
CCNC(=O)C1CCCc2c1[nH]c1ccc(Cl)cc21 (stereo unspecified)	?	0	0	0	0	12µM	21µM
NC(=S)N/N=C/c1coc2c(ccc3ccccc32)c1=O	0	0	0	?	-	-	-
N=c1n(CCO)c2ccccc2n1CCOc1ccc(F)cc1	-	0	0	-	0	-	-
COc1ccc(OC)c(CN2CCC(CNC(=O)Nc3cccc(Cl)c3)CC2)c1	?	0	0	?	0	?	?
CCN(CC)CCOC(=O)c1ccc(N/C=C(/C#N)c2nc(-c3cc4ccccc4oc3=O)cs2)cc1	?	0	0	0	0	0	?
CC(=O)Nc1sc2c(c1-c1nc3ccccc3s1)CCS(=O)(=O)C2	-	0	-	-	-	-	-
CCOP(=O)(Nc1ccc2oc(=O)c3ccccc3c2c1)OCC	?	0	0	0	0	0	0
O=C(O)c1ccc2c(c1)C(=O)N([C@H](Cc1ccc(-c3ccccc3)cc1)C(=O)O)C2=O	0	?	-	0	-	-	-
